Bioassay records from PubChem BioAssay.
Tg IFNy HTS = T. gondii growth inhibition with IFN-gamma, primary screen, cell-based; Toxoplasma gondii growth in IFN-gamma-treated host cells; active compounds read low; 69,000 compounds, 3.8% hits; activity change, negative = inhibition, % (concentration not given with the values); in the data active means activity change below about -70%, passing the limit was not always enough;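 further: host cells are HeLa cells infected with Toxoplasma gondii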
An asterisk follows results filed as active; ! = not active in a repeat. The full list was thinned out, with hits kept by preference.

SMILES | Tg IFNy HTS
Cc1cccc(NC(=O)c2ccc3ccc(N4CCN(CC5CC5)CC4)n3c2)c1 | -1
CC1(C)CCC(c2ccc(Cl)cc2)=C(CN2CCN(c3ccc(C(=O)NS(=O)(=O)c4ccc(N[C@H](CCN5CCOCC5)CSc5ccccc5)c(S(=O)(=O)C(F)(F)F)c4)cc3)CC2)C1 | -72*
CN(C)C(=O)N[C@H]1CN(Cc2nccn2C)C2CCCOC21 (stereo partly specified) | 4
CN(C)CC/C=C1/c2ccccc2Sc2ccc(Cl)cc21 | -62
CCOc1ccc(CNC(=O)c2nc(Nc3cccc(C)c3)c3ccccc3n2)cc1 | -94*
COCCN1CCCC(O)(CNCc2ccccc2C(F)(F)F)C1=O (stereo unspecified) | 3
Cc1cccc(Nc2nc(C(=O)NCc3ccc(C)o3)nc3ccccc23)c1 | -51
COc1ccc(C(=O)N2CCc3[nH]cnc3C23CCCCC3)cc1 | -6
COc1nc(OC)nc(N2CC[C@@H](c3ccc4c(c3)OCO4)[C@H](O)C2)n1 | -19
FC(F)(F)c1cc(Sc2cc(C(F)(F)F)nc3ccccc23)c2ccccc2n1 | -11
Cc1cc(C)n(Cc2nc(-c3ccc(NC(=O)Cc4ccccc4F)cc3)oc2C)n1 | -8
Cc1oc(-c2cccc(Br)c2)nc1Cn1c(=O)c2cccnc2n(-c2ccccc2)c1=O | -3
O=C(c1ccco1)N1Cc2nccn2CC(Cn2cncn2)C1 (stereo unspecified) | 201
CC(=O)CC/C=C(\C)CC/C=C(\C)CC/C=C(\C)CCC=C(C)C | -77*
Cc1ncncc1C(=O)NCCc1nc(-c2ccccc2)cs1 | 12
Cc1ccccc1OCC1CCCN(C(=O)c2noc(C)c2Cc2c(C)noc2C)C1 (stereo unspecified) | -6
CCN(CC)C(=O)Cn1nc2c(C)cc3ccc(OC)cc3n2c1=O | -9
Nc1cccc(-c2nc3ccccc3[nH]2)c1 | 52
COc1ccc(NC(=O)CS(=O)CC(=O)Nc2ccc(N3CCOCC3)cc2)cc1 (stereo unspecified) | -1
COC(=O)CC(=O)CCc1c(C)noc1C | -51
CC(=O)c1ccc(OCC(O)CN2CCN(C(c3ccccc3)c3ccccc3)CC2)cc1 (stereo unspecified) | -61
COc1ccc(C(=O)N(c2ccc(OC)cc2)C2(C(=O)NCc3ccccc3)CCN(C(C)=O)CC2)cc1 | -66
COCC1CN(C(=O)Cc2cccs2)Cc2nnn(C)c21 (stereo unspecified) | -43
O=C(NCCCN1CCc2ccccc2C1)c1nc(Nc2ccc(F)cc2)c2ccccc2n1 | -9
CC(C)(C)c1ccc(OC(=O)c2cccc(C(=O)Oc3ccc(C(C)(C)C)cc3)n2)cc1 | 33
SMILES | Tg IFNy HTS
Cc1c(Cl)cccc1NC(=O)Cn1cnc2c(cnn2-c2ccccc2Cl)c1=O | -35
Cc1cc(-c2ccc3c(c2)OCO3)cnc1N | 52
O=C(c1ccc(F)cc1)N1CCC2(CC1)CC(Oc1cccnc1)C2 | -15
O=c1cc(CN2CCN(c3cccc(Cl)c3)CC2)c2cc(O)c(-c3ccccc3)cc2o1 | 33
Cc1cccc(CN2CCC3(CCC(COCC4CC4)N3C)CC2)n1 (stereo unspecified) | -85*
CSc1sc(C(=O)Sc2ccc(Cl)cc2)cc1S(=O)(=O)C(C)C | -79*
COc1ccc(-c2nc(Nc3ccc(C)c(C)c3)c3ccccc3n2)cc1 | -27
O=C(O)/C=C/c1ccc(O)c(O)c1 | 7
O=C(c1cccs1)n1ccc(-c2nc3ccccc3s2)n1 | 248
Cc1cccc(-c2cnc(C)nc2C2CCCN(C(=O)/C=C/c3cc(F)ccc3F)C2)c1 (stereo unspecified) | -73*
Cc1cc(S(=O)(=O)NCc2cc(CC(C)C)no2)ccc1F | 17
CC(=O)c1ccc(CN2CCCCC2CN2CCOCC2)cc1 (stereo unspecified) | -4
COc1ccc(CCN2C(=O)CSC2c2ccc(OC)c(OC)c2)cc1OC (stereo unspecified) | -29
CCCCOc1ccc(CNC(=O)Cn2ncc3c(N4CCCCCC4)ncnc32)cc1 | -99*
CN(Cc1cccc(Cl)c1)c1nc(-c2cccnc2)nc2c1cnn2C | -82*
c1coc(-c2nnc3n2C2(CCCC2)Cc2ccccc2-3)c1 | 40
O=C(c1cc2cccnc2n(Cc2ccccc2F)c1=O)N1CCc2ccccc21 | 11
CN1CCN(C(=O)c2ccc3c(c2)nnn3C)CC1=O | 7
CCCCNC(=O)CCC1N=C2c3ccccc3N=C(SCC#N)N2C1=O (stereo unspecified) | 29
Cc1c(NC(=O)c2cc3nc(-c4ccccc4)cc(C)n3n2)c(=O)n(-c2ccccc2)n1C | -86*
Cc1cnc(CNC(=O)c2nc(-c3cn(Cc4ccc(F)cc4F)c(C)n3)n3ccccc23)cn1 | -23
COc1cccc(CNC(=O)c2nc(Nc3ccc(C)cc3)c3ccccc3n2)c1 | -101*
CCOCC12CCCOC1CCN(C(=O)C1=CCCC1)C2 (stereo unspecified) | 26
CCc1cc2c(cc1C(C)=O)C(C)(C)CCC2(C)C | 17
COC(=O)c1cc2n(n1)CCCN(C(=O)c1cnnn1-c1ccccc1)C2 | -5
SMILES | Tg IFNy HTS
COc1ccc(CNC(=O)CC2N=C3c4ccccc4N=C(SCc4cccc(F)c4)N3C2=O)cc1 (stereo unspecified) | -8
Cc1ccc(C(=O)Nc2ccc(-c3nc(Cn4nc(C)cc4C)c(C)o3)cc2)c(C)c1 | 115
COc1cccc(S(=O)(=O)Nc2ccc3c(c2)C(=O)N(C)C[C@@H](OC)[C@@H](C)CN(Cc2ccccc2F)[C@H](C)CO3)c1 | -53
COc1ccc(NC(=O)CN2C(=O)CCc3cc(S(=O)(=O)N4CCCC4)ccc32)cc1Cl | -34
C[C@@H]1CCCCO[C@@H](CN(C)Cc2ccncc2)[C@@H](C)CN([C@H](C)CO)C(=O)c2cc(NS(=O)(=O)c3ccc(Cl)cc3)ccc2O1 | 132
Cc1ccc(SC(=O)c2sc(-c3ccc(C(F)(F)F)cc3)nc2C)cc1 | 40
COc1cc(C(=O)N2CCc3c([nH]c4ccccc34)C2c2ccc(C)cc2)cc(OC)c1OC (stereo unspecified) | 265
CC(=O)N1CC(=O)N(c2ccccc2)CC12CCN(C(=O)N1CCCC1)C2 (stereo unspecified) | 1
CN(Cc1ccsc1)Cc1cc2n(n1)CCNC2 | 1
CCCSc1ccc2nc(NC(=O)OC)[nH]c2c1 | -78*!
CN(C)CC(=O)N1CCc2onc(CNc3ncccn3)c2C1 | 0
CC(=O)Nc1ccc(C(=O)N2CCN(C(=O)c3ccco3)CC2)cc1 | -52
O=C(O)Cn1cnc2ccccc2c1=O | 0
CC(=O)N1CCC(C(=O)NCc2ccccc2)(N(Cc2ccc(C)cc2)C(=O)c2ccc(C)cc2)CC1 | 39
CCc1c(C)[nH]n2c(=O)cc(Cc3ccc(F)cc3)nc12 | -103*
COCCN(C)C(=O)c1cnc(-c2noc3cc(N4CCCCC4)ccc23)s1 | -28
NS(=O)(=O)c1ccc(-n2ncc3ccccc3c2=O)cc1 | -31
C=C(C)COc1ccccc1C(=O)N1Cc2ccccc2CC1C(N)=O (stereo unspecified) | -3
CCOc1ccc(C(=O)N2CCC3(CC2)Nc2cc(OC)ccc2-n2cccc23)cc1 | 39
Cc1nc(-c2ccc(Cl)cc2)sc1CCNC(=O)COc1ccccc1 | 44
CCCc1cnc(C)nc1N1CC(c2ccccn2)C1 | -2
CCc1cccc(NC(=O)c2c(O)c3cccnc3n(-c3ccc(F)cc3)c2=O)c1 | -40
CCOc1ccc(C(=O)NCCc2sc(-c3cccc(C)c3)nc2C)cc1 | 117
